The values that follow come from PubChem BioAssay AID589 (National Center for Advancing Translational Sciences (NCATS), 2007).

Each structure is given as a SMILES string. The campaign covered roughly 59,000 compounds. About 6,200 (11%) were called active. Not shown: some 9% with an inconclusive outcome. Cut-off read from the data, not from the text of the source: active = max dye-equivalent concentration above about 10 nM; inconclusive = mostly about 1.1 nM to 9.6 nM; inactive = weaker than that. What follows is part of a selection rich in actives, with near analogues and random picks from the rest. Where a structure was tested more than once in an assay, its records may differ in their call.

The experiment can be described thus: qHTS Assay for Spectroscopic Profiling in 4-MU Spectral Region. Conditions: compound autofluorescence, 340/450 nm, 4-MU equivalents; active compounds read high. Summed up:
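Intrinsic fluorescence at 340/450 nm (ex/em) was read after 15 min at room temperature in pH 8.0, 100 mM Tris. Each compound concentration expressed as 4-MU-equivalent concentration from a six-point 4-MU standard series on each plate.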
On the technique in general: Quantitative high-throughput screening tests each substance at several concentrations.
For `CCCCC[C@H](O)CCCC(=O)O`, the max dye-equivalent concentration result was “inactive”.
The same measure, in the same setting: for `CN(C)C(=O)c1ccc(-c2cncnc2NC2CCNCC2)cc1` the value was “inactive”; for `O=C(Cn1c(=O)sc2ccccc21)Nc1ccc2c(c1)OCCO2`, “inactive”.
Same read-out and setting: the same measure for `N#Cc1ccc(CSc2nnc(-c3ccccn3)n2-c2ccc(Cl)cc2)cc1`: “inactive”; for `Nc1nonc1-c1nc2ccccc2n1Cc1ccc(F)cc1`: “inactive”.
As for `CC1CCCC(NC(=O)CSc2nccn2C)C1C` (stereo unspecified), the max dye-equivalent concentration result is “inactive”.
The same measure, in the same setting: for `Cc1cc(C(=O)Nc2c(C)n(C)n(-c3ccccc3)c2=O)cs1` the value was “inactive”; for `COCCn1c(=O)c(-c2cc(F)cc(F)c2)nc2cnc(N3CCNCC3)nc21`, 350 nM (active); for `COc1ccc(OCC(=O)N2CCN(C(=O)c3cccs3)CC2)cc1`, “inactive”.
As to `CC(C)NC[C@H](O)c1ccc2ccccc2c1`, the max dye-equivalent concentration result is “inactive”.
With `CCOC(=O)NCc1ccc2c(c1)OCO2`, the max dye-equivalent concentration entry is “inactive”.
In the case of `CNCC[C@H](Oc1ccc(C(F)(F)F)cc1)c1ccccc1`, the max dye-equivalent concentration was 13 nM (active) and the outcome was inactive.
Take `Cc1nc2ccc(NC(=O)N3CCC(c4ccccc4)C3)cc2nc1C` (stereo unspecified): the max dye-equivalent concentration is 550 nM (active).
On the same count and under the same terms, the same measure for `CC(C)(C)NCC[C@@H](O)c1cc(C(F)(F)F)nc2c(C(F)(F)F)cccc12`: “inactive”; for `CCN(CC)Cc1c(C(=O)OC)nnn1-c1nonc1N`: “inactive”; for `O=C(N1CCOCC1)N(Cc1ccccc1)c1ccccn1`: “inactive”.
Same read-out and setting: for `CC(=O)c1cc(-c2ccccc2)[nH]c1N1CCCC1` the value was “inactive”; for `CCCCCC(=O)Nc1ccc2oc(-c3ccncc3)nc2c1`, 23 nM (active).
Consider `NC(=O)C1CCN(C2OC(=O)c3ccccc32)CC1` (stereo unspecified), for which the max dye-equivalent concentration result is “inactive”.
On the same count and under the same terms, for `CCN(Cc1nc2ccccc2c(=O)[nH]1)Cc1cc(=O)oc2cc(C)c(C)cc12` the value was “inactive”; for `CCCc1[nH]nc2c1C(c1c(C)nn(-c3ccccc3)c1Cl)C(C#N)=C(N)O2` (stereo unspecified), “inactive”.
Still for that read-out and setting: the same measure for `O=C(CC1OC(=O)c2ccccc21)NC1CCCCC1` (stereo unspecified): “inactive”.
The same measure, in the same setting: the same measure for `Cc1ccc2c(c1)c1ncnc(N3CCc4ccccc4C3)c1n2C`: 140 nM (active).
With `O=C(Nc1nc2ccc(S(=O)(=O)N3CCCC3)cc2s1)C1CCCO1` (stereo unspecified), the max dye-equivalent concentration entry is “inactive”.
The same measure, in the same setting: the same measure for `COc1ccc(Cl)cc1S(=O)(=O)Nc1cccc(C(=O)O)c1`: “inactive”; for `CC(=O)N1CCN(CCN=CC2=C(O)CC(C)(C)CC2=O)CC1`: “inactive”.
In the case of `COc1ccc(C(CC(=O)O)NC(=O)Cc2ccccc2)cc1` (stereo unspecified), the max dye-equivalent concentration entry is “inactive”.
On the same count and under the same terms, for `COC(=O)c1cc(Cl)c(NC(=O)c2ccco2)cc1OC` the value was “inactive”.
In the case of `O=C(Nc1ccc(F)cc1)c1cccnc1N1CCOCC1`, the max dye-equivalent concentration result was “inactive”.
On to `CC(=O)Nc1cccc2c1[n+]([O-])c(C)c(C)[n+]2[O-]`, for which the max dye-equivalent concentration result is “inactive”.
Consider `O=C(Nc1cccc(F)c1)N1CCC2(CC1)CCN(S(=O)(=O)c1ccccc1)CC2`, for which the max dye-equivalent concentration result is “inactive”.
The same measure, in the same setting: the same measure for `COc1ccc(-c2nc(SCC(=O)N3CCOCC3)n[nH]2)cc1`: “inactive”.
On to `CC(C)Cn1c(N)c(C(=O)NCc2cccs2)c2nc3ccccc3nc21`, for which the max dye-equivalent concentration was 280 nM (active).
On the same count and under the same terms, for `CCCn1c(=O)c2[nH]c(-c3ccc(OCC(=O)NCCN)cc3)nc2n(CCC)c1=O` the value was “inactive”; for `O=C(CN1C(=O)NC2(CCCCC2)C1=O)NCCC1=CCCCC1`, “inactive”; for `CCOC(=O)C1=C(C)NC(C)=C(C(=O)OCC)C1c1ccccn1`, 290 nM (active).
The same measure, in the same setting: for `O=C(c1ccco1)N1CCC2(CC1)CCN(c1ncccn1)CC2` the value was “inactive”; for `CCNc1nc(SCCOc2ccccc2)nc(N(C)C)n1`, “inactive”; for `Nc1nc2n(n1)C(c1ccco1)CC(c1ccc(Cl)c(Cl)c1)N2` (stereo unspecified), “inactive”.
On the same count and under the same terms, the same measure for `O=C(Nc1cccc2cccnc12)c1cccc(N2C(=O)CCC2=O)c1`: “inactive”.
`CC(=O)OC(C)C[N+](C)(C)C` (stereo unspecified): the max dye-equivalent concentration was 500 nM (active).
As for `O=C1CSC(=O)N1CCOCCN1C(=O)CSC1=O`, the max dye-equivalent concentration entry was “inactive”.
The same measure, in the same setting: the same measure for `CC1Oc2ccccc2N(Cc2cccnc2)C1=O` (stereo unspecified): “inactive”; for `CCOc1ccccc1N=C1NC(=O)CS1`: “inactive”; for `CCOC(=O)N1CCN(C(=O)C2CCN(c3ncnc4c3sc3cccc(F)c34)CC2)CC1`: 18 nM (active).
Still for that read-out and setting: the same measure for `CC(C)CCNC(=O)CN(C(=O)Cn1nnc(-c2ccc(F)cc2)n1)C1CCCC1`: “inactive”; for `CCSc1nc(C)nc2c1oc1ccccc12`: “inactive”.
Still for that read-out and setting: the same measure for `O=S(=O)(c1cccs1)N1CCN(Cc2ccccc2)CC1`: “inactive”; for `COc1ccc(-c2noc(CN(C)S(=O)(=O)c3ccc(C)cc3)n2)cc1`: “inactive”; for `CC(=O)CSc1nnc(CSc2ncccn2)n1C1CCCCC1`: “inactive”.
In the case of `CCn1c(COc2ccc(OC)cc2)nnc1SCC(=O)Nc1cc(OC)ccc1OC`, the max dye-equivalent concentration result was “inactive”.
On the same count and under the same terms, for `N#Cc1c(N)n(CCOC(=O)c2ccc(Cl)cc2)c2nc3ccccc3nc12` the value was 600 nM (active); for `COCCn1nnnc1C(c1ccccc1Cl)N1CCN(c2ccccc2OC)CC1` (stereo unspecified), “inactive”.
Same read-out and setting: for `Oc1c(Br)cc(CN(Cc2cc(Br)c(O)c(Br)c2)C2CCCCC2)cc1Br` the value was “inactive”; for `CN(CC(=O)NC1CCCCC1)S(=O)(=O)c1ccc(Br)s1`, “inactive”.
Same read-out and setting: for `COc1ccccc1CNC(=O)CCn1c(=O)sc2ccccc21` the value was “inactive”.
For `OCCCN1c2ccccc2Nc2nnc(-c3ccccc3)cc21`, the max dye-equivalent concentration was 94 nM (active).
On the same count and under the same terms, for `C=CCNc1nc(C)nc(OC)n1` the value was “inactive”; for `Cc1ccc(S(=O)(=O)N2CCN(C(=O)CCC(=O)NC3CCCc4ccccc43)CC2)cc1` (stereo unspecified), “inactive”; for `COc1ccccc1NC(=O)C1=C(C)Nc2ncnn2C1c1ccc(C)o1` (stereo unspecified), “inactive”.
On the same count and under the same terms, the same measure for `Cc1onc(-c2ccccc2)c1C(=O)N1CCOCC1`: “inactive”.
On the same count and under the same terms, for `COc1ccc(C(=O)N/N=C2/C(=O)c3c(C)cc(C)cc3CC2(C)C)cc1` the value was “inactive”.
Take `CCCn1c(O)c(CN2CCCC(C)C2)c(C)c(C#N)c1=O` (stereo unspecified): the max dye-equivalent concentration is 13 nM (active).
For the compound `COc1ccccc1C(=O)Oc1ccc(N2C(=O)CCC2=O)cc1`, the max dye-equivalent concentration result was “inactive”.
Still for that read-out and setting: the same measure for `CC1CCCCC1NC(=O)CSc1nnc(N)s1` (stereo unspecified): “inactive”.
